PubChem BioAssay (EPA / NIEHS)
Activity calls are given as the source filed them. How the source made its calls: active means hit-call score of the fitted dose curve at least 0.9, where 1 is the maximum; inactive means score below 0.9.

Read-out: growth arrest and DNA damage 45 (GADD45G), GADD45G (gene 10912)
Assay: LTEA_HepaRG_GADD45G: Life Technologies and Expression Analysis (LTEA) Assay for growth arrest and DNA damage 45 (GADD45G) using HepaRG (AID 2283499)
Conditions: mRNA level, 48 h; actives raise or lower the signal
Procedure: LTEA_HepaRG is a cell based, multiplexed-readout assay that uses HepaRG, a human liver cell line, with measurements taken at 48 hours after chemical dosing on a 96-well plate.LTEA_HepaRG_GADD45G is one of 102 assay component(s) measured in the LTEA HepaRG cell culture assay. It is a marker of Cell proliferation, survival, death.Data from the assay component LTEA_HepaRG_GADD45G was analyzed into 1 endpoint. This assay endpoint, LTEA_HepaRG_GADD45G, was analyzed with bidirectional fitting relative to DMSO as the negative control and baseline of activity. Using a type of inducible reporter, measures of mRNA induction for gain or loss-of-signal activity can be used to understand regulation of transcription factor activity. To generalize the intended target to other relatable targets, this assay endpoint is annotated to the mutagenicity response intended target family, where the subfamily is Cell proliferation, survival, death.
A total of 1060 chemcials from the ToxCast library were tested in eight-point concentration-response experiments. Cell culture and cytotoxicity assays were conducted at Thermo Fisher Scientific's Custom Services facility (Madison, WI). A single lot of human HepaRG cells (Thermo Fisher Scientific, Frederick, MD) was used for the cell culture experiments. 96-well format collagen type I coated plates of human HepaRG cells were prepared using established methods. Briefly, cryopreserved HepaRG cells were thawed, plated at a density of approximately 100,000 cells/well in HepaRG Thaw, Plate, and General Purpose media (HPRG770, Thermo Fisher Scientific), and incubated for 48 hours. 0.5% DMSO was selected as vehicle control to balance the requisite need of DMSO in HepaRG cultures to maintain differentiation (for example, baseline metabolism, proportions of hepatocytes vs. cholangiocytes), while enabling further hepatic receptor pathway activation (for example, PXR and CAR) in response to chemical exposure. 48 hours after plating, the culture medium was replaced with HepaRG Serum-Free Incudtion Media. Cells were exposed to each test chemical in duplicate and maintained in CO2 incubators for another 48 hours. Chemical plates were thawed to room temperature and 200x concentrations of treatment groups were prepared. 8-point conentration-reponse curves were made with the highest exposure at 100 uM, followed by half-log dilutions, all in 0.5% DMSO. Each test plate contained variouse controls, induction positive controls (1mM phenobarbital), cytotoxicity positive controls ([…] aflatoxin B1), vehicle controls (0.5% DMSO), and total lysis controls (0.5% DMSO). Cell morphology images were taken using an Essen IncuCyte FLR automated microscope, with six 96-well plates imaged in about 24 minutes. Images were captured and exported and JPEG files. Spent culture media was transfered to black-well plates for the LDH assay, and remaining media was sorted at -80 C for later use. Cells were treated with RLT buffer and frozen until shipped for gene expression analysis. Total RNA was isolated from the cell suspension in 75 uL of Buffer RLT (Qiagen, Germantown, MD 20874) by Quintiles/Expression Analysis (Durham, NC) using a custom isolation procedure. Total RNA from each plate well was transferred to a preamplification plate. Fluidigm's 96.96 Dynamic ArrayTM (Fluidigm, Amsterdam, the Netherlands) technology was used for gene expression analyses by quantitative reverse transcription polymerase chain reaction (qRT-PCR, performed by Quintiles/Expression Analysis, Durham, NC)89. Standard TaqManTM Assays (Applied Biosystems/ThermoFisher Scientific, Foster City, CA) were used to assess the expression of 93 genes selected based on their selectivity and sensitivity to important hepatic receptors known to be modulated by environmental chemicals; importance in human hepatocyte functionality; and hepatotoxicity. […]

SMILES	outcome	AC50
COc1cnc(OC)n2nc(NS(=O)(=O)c3c(OCC(F)F)cccc3C(F)(F)F)nc12	inactive	
CCCCNC(=O)OCC#CI	inactive	
CCCCNC(=O)n1c(NC(=O)OC)nc2ccccc21	inactive	
CNC(=S)S	inactive	
CCc1nn(C)c(C(=O)NCc2ccc(C(C)(C)C)cc2)c1Cl		0.6 µM (active)
CCCCC(CC)COC(=O)c1ccccc1C(=O)OCC(CC)CCCC (stereo not given)	inactive	
COP(=S)(OC)Oc1nc(Cl)c(Cl)cc1Cl	inactive	
CCCN(CCC)c1c([N+](=O)[O-])cc(S(N)(=O)=O)cc1[N+](=O)[O-]	inactive	
CCOC(=O)C(Cl)Cc1cc(-n2nc(C)n(C(F)F)c2=O)c(F)cc1Cl (stereo not given)	inactive	
CC1COC(Cn2cncn2)(c2ccc(Oc3ccc(Cl)cc3)cc2Cl)O1 (stereo not given)		12.2 µM (active)
COc1ccc(C(c2ccc(OC)cc2)C(Cl)(Cl)Cl)cc1		56.2 µM (active)
CCOc1cc(Oc2ccc(C(F)(F)F)cc2Cl)ccc1[N+](=O)[O-]	inactive	
N#Cc1nn(-c2c(Cl)cc(C(F)(F)F)cc2Cl)c(N)c1S(=O)C(F)(F)F (stereo not given)		31.5 µM (active)
COC(=O)c1ccccc1C(=O)OC	inactive	
N#CC(CCc1ccc(Cl)cc1)(Cn1cncn1)c1ccccc1 (stereo not given)		40 µM (active)
COC(=O)N(OC)c1ccccc1COc1ccn(-c2ccc(Cl)cc2)n1		79.5 µM (active)
CCOP(=S)(OCC)SCn1c(=O)oc2cc(Cl)ccc21	inactive	
COC(=O)C=C(C)OP(=O)(OC)OC	inactive	
CCNc1nc(Cl)nc(NC(C)C)n1	inactive	
C=CCC1=C(C)[C@@H](OC(=O)[C@@H]2[C@@H](C=C(C)C)C2(C)C)CC1=O	inactive	

SMILES	outcome	AC50
CCON=C(CC)C1=C(O)CC(c2c(C)cc(C)cc2C)CC1=O (stereo not given)	inactive	
Cc1cc(Cl)ccc1OCC(=O)O	inactive	
CON(C)C(=O)Nc1ccc(Cl)c(Cl)c1	inactive	
C#CCOS(=O)OC1CCCCC1Oc1ccc(C(C)(C)C)cc1 (stereo not given)		12.7 µM (active)
CNC(=O)ON=CC(C)(C)SC	inactive	
O=C(O)COc1nc(Cl)c(Cl)cc1Cl	inactive	
CCOC(=O)CC(SP(=S)(OC)OC)C(=O)OCC (stereo not given)	inactive	
CC(Oc1ccc(Cl)cc1Cl)C(=O)O (stereo not given)	inactive	
Fc1ccc(Oc2ccnc3cc(Cl)cc(Cl)c23)cc1	inactive	
C=CC1(C)OC(=O)N(c2cc(Cl)cc(Cl)c2)C1=O (stereo not given)	inactive	
COc1nc(NC(C)C)nc(NC(C)C)n1	inactive	
Cc1ccc(-c2c(Cl)nc(C#N)n2S(=O)(=O)N(C)C)cc1		11.7 µM (active)
N#Cc1cc(Br)c(O)c(Br)c1		71.4 µM (active)
CC(C)(C)c1ccc(CSc2cnn(C(C)(C)C)c(=O)c2Cl)cc1		2.07 µM (active)
CC1=C(C(=O)Nc2ccccc2)SCCO1		61.8 µM (active)
COC(=O)C(C)Oc1ccc(Oc2ccc(Cl)cc2Cl)cc1 (stereo not given)	inactive	
CCCCOC(=O)c1ccccc1C(=O)OCCCC	inactive	
Cc1c(F)c(F)c(COC(=O)C2C(/C=C(\Cl)C(F)(F)F)C2(C)C)c(F)c1F (stereo not given)	inactive	
CC(C)C1(C)N=C(c2nc3ccccc3cc2C(=O)O)NC1=O (stereo not given)	inactive	
CN(C)C(=S)SSC(=S)N(C)C	inactive	
